Screen size: about 310,000 compounds; about 14,000 (4.5%) showed an effect of 50% or more. Effects have a minus sign here. Many of the other results were omitted from the sample, so strong results are more common in it than they were.
Biological target: human ether-à-go-go-related gene (hERG) potassium channel (human, UniProt Q12809)
Assay: primary screen, population patch clamp on CHO cells stably expressing hERG; higher = less effect of the substance
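Also: peak tail current of the secondary pulse compared with the same well before compound.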

human ether-à-go-go-related gene (hERG) potassium channel, sequence (Q12809 whole entry, looked up): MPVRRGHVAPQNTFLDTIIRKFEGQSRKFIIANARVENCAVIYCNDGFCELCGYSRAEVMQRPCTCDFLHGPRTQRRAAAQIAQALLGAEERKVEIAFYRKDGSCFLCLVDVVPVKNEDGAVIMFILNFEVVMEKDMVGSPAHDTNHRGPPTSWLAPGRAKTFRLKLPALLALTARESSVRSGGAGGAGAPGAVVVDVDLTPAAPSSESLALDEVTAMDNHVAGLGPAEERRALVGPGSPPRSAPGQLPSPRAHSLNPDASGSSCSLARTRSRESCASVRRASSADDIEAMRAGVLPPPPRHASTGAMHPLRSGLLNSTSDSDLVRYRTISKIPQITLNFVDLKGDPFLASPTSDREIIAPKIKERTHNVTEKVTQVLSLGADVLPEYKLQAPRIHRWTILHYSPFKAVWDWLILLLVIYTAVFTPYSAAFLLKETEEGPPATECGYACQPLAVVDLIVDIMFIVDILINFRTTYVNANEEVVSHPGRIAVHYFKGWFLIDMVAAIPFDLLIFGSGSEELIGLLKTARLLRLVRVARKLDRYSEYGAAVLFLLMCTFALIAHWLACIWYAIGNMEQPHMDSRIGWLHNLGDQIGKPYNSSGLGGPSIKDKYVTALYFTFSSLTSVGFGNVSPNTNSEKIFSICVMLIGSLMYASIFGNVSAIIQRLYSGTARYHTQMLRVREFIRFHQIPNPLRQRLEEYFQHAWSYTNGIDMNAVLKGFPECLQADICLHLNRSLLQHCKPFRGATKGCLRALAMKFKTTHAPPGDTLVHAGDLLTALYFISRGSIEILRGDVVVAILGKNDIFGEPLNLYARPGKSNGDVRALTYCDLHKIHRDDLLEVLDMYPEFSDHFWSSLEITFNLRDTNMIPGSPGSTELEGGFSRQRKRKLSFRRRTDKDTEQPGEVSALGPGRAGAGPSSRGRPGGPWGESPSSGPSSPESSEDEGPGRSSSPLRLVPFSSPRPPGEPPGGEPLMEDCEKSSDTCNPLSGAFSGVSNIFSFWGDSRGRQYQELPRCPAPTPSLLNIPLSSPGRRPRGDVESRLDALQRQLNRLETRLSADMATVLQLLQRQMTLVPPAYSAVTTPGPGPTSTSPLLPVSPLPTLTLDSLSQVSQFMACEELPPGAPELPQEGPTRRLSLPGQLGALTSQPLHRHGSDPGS

| SMILES | hERG current change (%, negative = inhibition) at 10uM |
| --- | --- |
| O=C(Nc1cccc(C(=O)N2CCN(c3ccc(F)cc3)CC2)c1)c1ccccc1 | -58.7% |
| Cc1c(N=Cc2c(O)n(CCc3ccc(F)cc3)c(=O)[nH]c2=O)c(=O)n(-c2ccccc2)n1C | -61.9% |
| O=C(CSc1ccccc1)Nc1cc(S(=O)(=O)N2CCOCC2)ccc1N1CCOCC1 | 14.5% |
| O=C(Nc1ccc2c(c1)OCO2)Nc1ccc(Br)cn1 | 3.01% |
| COc1ccc(/C=N/NC(=O)c2ccn[nH]2)cc1COc1ccc(Cl)cc1 | 2.09% |
| N#Cc1ccc(OCC(=O)NCC2(N3CCCCC3)CCCCC2)cc1 | -78.2% |
| O=S(=O)(CCN1CCOCC1)c1ccccc1 | 8.81% |
| CCOC(=O)c1nn(-c2ccccc2)c(=O)c(C#N)c1C | 13.5% |
| COc1ccc(/C=C/C(=O)Nc2nc(N)n(-c3ccccc3)n2)cc1 | -53% |
| Cc1ccc(C)c2c(SC(C)C(=O)NCc3ccco3)nc(-c3ccccc3)nc12 (stereo not drawn) | -64.7% |
| Cc1ccc(C(=O)Nc2cccc(C(F)(F)F)c2)cc1NC(=O)c1cnnc2ccccc12 | -5.9% |
| COC(=O)CN1C(=O)[C@H]2[C@@H](c3ccc(C)o3)N3C(=O)CN(CCO)C(=O)[C@@]3(C)[C@H]2C1=O | -2.13% |
| CCOC(=O)c1nnn(-c2nonc2N)c1COc1c(C=O)cccc1OC | -6.2% |
| O=C(Nc1nc2ccc(S(=O)(=O)N3CCCC3)cc2s1)c1ccco1 | 11.5% |
| O=C(N/N=C/c1cccnc1)c1ccc(Cn2cc([N+](=O)[O-])cn2)o1 | -8.7% |
| COc1ccc(-c2csc3nc(-c4ccccc4)oc(=O)c23)cc1OC | 14.3% |
| COc1ccc(C2C(C(=O)N3CCN(c4ccccn4)CC3)CC(=O)N2c2ccc(OC)cc2)cc1 (stereo not drawn) | -78.7% |
| C=CCc1ccc(OCC(O)CN2CCN(Cc3ccccc3)CC2)c(OC)c1.Cl (stereo not drawn) | -77% |
| CCOc1ccc(OCCCC(=O)Nc2nc3ccccc3[nH]2)cc1 | 12% |
| Cc1ccc(CSCC(=O)N(C)CC(=O)Nc2ccc(C)cc2)cc1 | -2.48% |
| O=C(O)c1cc(-c2ccccc2)n(-c2ccc(Cl)cc2Cl)n1 | 21.5% |
| COc1ccc(C(=O)C2CCCN(Cc3cccn3-c3ccccn3)C2)c(OC)c1 (stereo not drawn) | -74.6% |
| O=C(c1cc(Cl)ccc1Cl)N1CCN(Cc2ccccc2)CC1 | 5.54% |
| O=C(CN1CCC(O)(c2ccc3c(c2)OCO3)CC1)NC1CCCCC1 | 3.07% |

| SMILES | hERG current change (%, negative = inhibition) at 10uM |
| --- | --- |
| Cl.O=C(CN1CCOCC1)NCc1ccc(F)cc1 | 21.6% |
| CCOC(=O)c1ccc(NC(=O)NCc2ccccc2)cc1 | -9.51% |
| O=C(c1ccncc1)N1CCN(S(=O)(=O)c2ccccc2Br)CC1 | 4.86% |
| CCC(=O)N1CCc2cc(S(=O)(=O)CCC(=O)NCc3ccc4c(c3)OCO4)ccc21 | 0.659% |
| CC(=O)CCc1ccc(Oc2nc(-c3cccnc3)nc3ccccc23)cc1 | 5.75% |
| CCC(=O)NCCn1c(C)cc2ccccc21 | -0.267% |
| O=C(Nc1ccc(OCc2ccccc2Cl)cc1)c1cccnc1 | 1.02% |
| O=C(c1ccc2c(c1)OCO2)C1CCCN(Cc2cccn2-c2cccnc2)C1 (stereo not drawn) | -58.3% |
| O=C(CNC(=O)CNC(=O)c1ccc(Cl)cc1Cl)NCc1cccc(Cl)c1 | -1.95% |
| Cc1cccc(CCN2C(Nc3ccccc3)=NC[C@@H]2CC(C)C)c1 | -67.5% |
| O=C(c1ccc(N2CCOCC2)c([N+](=O)[O-])c1)N1CCN(Cc2ccccc2)CC1 | -66.9% |
| Cn1c(=O)c(=O)n(C)c2cc(S(=O)(=O)CCC(=O)Nc3ccc(F)cc3)ccc21 | -2.6% |
| COc1cc(C2=NOC(C(=O)Nc3ccc(C)cc3)C2)cc(OC)c1OC (stereo not drawn) | -4.96% |
| CC(NS(=O)(=O)c1ccc(CCC(=O)NCc2cccnc2)cc1)c1ccccc1 (stereo not drawn) | -1.35% |
| O=C(O)CCC(=O)NNC(=O)COc1cccc(Cl)c1 | 2.84% |
| CC1(C)CC(=O)C(C=NCCN2CCN(C(=O)c3ccc(Br)cc3)CC2)=C(O)C1 | -48.2% |
| Cc1cccc(N2CCc3c2nc2ccc(Br)cc2c3N)c1.Cl | 6.56% |
| O=C(Nc1ccc(C(=O)NCCCN2CCN(c3ccccc3)CC2)cc1)C1=CSCCO1 | -38.2% |
| O=C(Nc1ccccn1)c1cccc(S(=O)(=O)N2CCOCC2)c1 | -6.45% |
| COc1ccc(C(=O)N/C(=C\c2cn(C)c3ccccc23)C(=O)N2CCN(C)CC2)cc1 | -7.61% |
| COc1ccc(CNC(=O)C(c2cccs2)N(C(=O)c2csnn2)C2CC2)cc1 (stereo not drawn) | -12.2% |
| Cc1ccc2[nH]c(-c3ccccc3)c(CN3CCCC3)c(=O)c2c1 | -12.2% |
| COc1cccc(CN2CCN(C3CCN(c4cccc(C)c4C)CC3)CC2CCO)c1 (stereo not drawn) | -66.2% |
| CN(C)c1cc[n+](CC(=O)c2ccc(-c3ccccc3)cc2)cc1.[Cl-] | -2.97% |

| SMILES | hERG current change (%, negative = inhibition) at 10uM |
| --- | --- |
| CC(C)(C)c1ccc(CCC(CC(=O)O)CC(=O)O)cc1 | -11.9% |
| Cc1ccccc1-c1nnn(Cc2ccc(F)cc2Cl)n1 | 10.6% |
| COc1ccc(CC(=O)NCc2nnc(SCC(=O)Nc3ccc(OC)cc3)n2C)cc1 | 4.08% |
| COC(=O)CSc1[nH]c2ccccc2c1[N+](=O)[O-] | 7.33% |
| O=C(Nc1c2c(nc3ccccc13)CCCC2)c1cccc([N+](=O)[O-])c1 | -5.85% |
| CC(=O)C1=C(O)C(=O)N(c2cccc(Br)c2)C1c1ccccc1Cl (stereo not drawn) | -4.7% |
| O=C(N/N=C/c1cc(Br)c(O)c(Br)c1O)c1ccc2c(c1)OCCO2 | -26.9% |
| COc1ccc(NCc2ccsc2)cc1 | 2.52% |
| COc1ccc(-n2c(SCC(=O)Nc3nccs3)nnc2-c2ccccc2)cc1 | -62.5% |
| O=C(c1c[nH]c2ccccc12)N1CCN(Cc2ccccc2)CC1 | -13.5% |
| COc1cc(NC(=S)NC(=O)c2ccccc2C)ccc1NC(=O)c1cccs1 | -1.24% |
| O=C(Nc1ccc(Cl)c(Cl)c1)NC1CCS(=O)(=O)C1 (stereo not drawn) | -8.07% |
| CC(=O)c1cnc2n(c1=O)CCS2 | 27.8% |
| Cc1cc(C)nc(N2CCCC(CCC(=O)NCc3ccc(F)c(F)c3)C2)n1 (stereo not drawn) | -1.25% |
| Cc1[nH]n(-c2ccc([N+](=O)[O-])cc2)c(=O)c1C=NCCN1CCN(C(=O)c2ccc(Br)cc2)CC1 | -76.6% |
| O=C(O/N=C(/c1ccccc1)c1ccncc1)c1ccccc1[N+](=O)[O-] | -14% |
| O=C(CCCN1C(=O)/C(=C/c2ccccc2)SC1=S)NCCCn1ccnc1 | -59.9% |
| COC(=O)c1ccc(N2CCN(S(=O)(=O)c3ccc(C)cc3)CC2)c([N+](=O)[O-])c1 | 4.78% |
| O=C(NCCC1=CCCCC1)c1ccc(F)cc1 | -9.04% |
| CN(CC(=O)NCc1ccc2c(c1)OCO2)S(=O)(=O)c1ccc(F)cc1 | -8.53% |
| C/C=C(\C)C(=O)NCCN1C2=NC[C@H](Cc3ccc(O)cc3)N2C[C@@H]1Cc1ccc(OC)cc1 | -2.89% |
| Cc1ccnc(NC(=S)NC(=O)c2ccco2)c1 | -10.3% |
| O=c1[nH]c2cc3c(cc2cc1C(c1nnnn1Cc1ccccc1)N1CCN2CCCC2C1)OCCO3 (stereo not drawn) | -0.778% |
| O=C(CSC1=Nc2ccccc2C2=NC(CC(=O)NCc3ccco3)C(=O)N12)NCC1CCCO1 (stereo not drawn) | 7.92% |

| SMILES | hERG current change (%, negative = inhibition) at 10uM |
| --- | --- |
| Cc1cc(NC(=O)COC(=O)[C@@H](NS(=O)(=O)c2ccccc2)C(C)C)no1 | -7.67% |
| Cc1ccc(Cl)cc1Nc1nc(-c2sc(NC(=O)c3ccco3)nc2C)cs1 | 3.48% |
| COc1ccccc1N1CCN(C2CCN(C(=O)c3ccc(F)cc3)CC2)CC1 | -61% |
| Nc1nc(NCCCN2CCOCC2)nc(Nc2ccccc2)c1[N+](=O)[O-] | -36.5% |
| O=C(c1ccccc1)N1CCN(c2nc3ccc([N+](=O)[O-])cc3s2)CC1 | -55.4% |
| Cc1cc(C)cc(N=C2NC(=O)/C(=C/c3cccs3)S2)c1 | 14.7% |
| Cc1c(C)[n+](=O)c(-c2ccc(Br)cc2)c(C)n1[O-] | 13.1% |
| COc1ccc(CC(=O)N2CCN=C2SCc2cccc([N+](=O)[O-])c2)cc1 | -5.33% |
| O=C(Nc1nnc(-c2ccc(Cl)cc2)o1)Nc1ccccc1F | 1.31% |
| O=C(NCCc1c[nH]c2ccccc12)C(=O)NCC(c1ccco1)N1CCN(c2ccc(F)cc2)CC1 (stereo not drawn) | 7.65% |
| COc1ccc(N2CCN(CC(=O)NCc3ccccc3)CC2)cc1 | 0.922% |
| O=C(NCCCN1CCCC1)c1cc2c(Cl)nc3ccccc3c2s1 | -13.9% |
| COc1ccc(OC)c(CCNC(=O)Cn2nc(C)c3c(C)n(-c4ccccc4)nc3c2=O)c1 | 5% |
| Cc1ccc(C)c(NNC(N)=S)c1 | 14% |
| CC(=O)Nc1cc(C(=O)NCc2ccco2)ccc1Sc1ccc(C)cc1 | -17.8% |
| Cc1ccc(-n2c(SCC(=O)NCc3ccco3)nnc2-c2cccnc2)c(C)c1 | -34.4% |
| O=C(c1cnn2c(C(F)F)cc(-c3ccccc3)nc12)N1CCc2ccccc2C1 | -15.6% |
| Cc1ccccc1C(=O)c1cccn1CC(=O)NCC(C)c1ccccc1 (stereo not drawn) | -20.3% |
| COc1ccc(C(=O)N2CCN(c3cnn(-c4ccccc4)c(=O)c3Cl)CC2)cc1 | -71.3% |
| Cl.c1ccc(Nc2c3c(nc4ccccc24)CCC3)cc1 | -76.2% |
| COc1cc(CCC(=O)Nc2ccc(C)c(S(=O)(=O)N3CCCCCC3)c2)cc(OC)c1OC | -6.5% |
| Cn1c(CN2CCCC2)nc2cc(NS(=O)(=O)c3ccccc3)ccc21 | 1.49% |
| N#Cc1ccc(C(=O)Nc2nc3ccccc3[nH]2)cc1 | 19% |
| Cc1[nH]c2ccccc2c1C(=O)COC(=O)c1ccc[n+]([O-])c1 | 0.499% |

Source: paper PMC4336329 (PLoS ONE, 2015)
